# Screening data as filed in PubChem BioAssay.
# Hits are enriched below; roughly 10% of the tested compounds scored in any of these assays.
# BAZ2B block: qHTS Assay for Inhibitors of BAZ2B. hit rate 4.4% among 360,000. AID 504333, 2011. AlphaScreen BAZ2B-H3K14Ac peptide displacement. Bromodomain adjacent to zinc finger domain protein 2B (Homo sapiens), Q9UIF8. Potency, µM (doses to about 114 µM), for the others: at the highest dose activity change, negative = inhibition, usual class: inhibitors; further: potency means the concentration at half of the fitted maximal effect; on the % scale 0 is the no-effect control and ±100 the full control effect; nearly all actives have a fitted effect of over 60% in size
#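 Protein-peptide AlphaScreen: BAZ2B 50 nM, b-H3K14Ac 50 nM, 1x PBS pH 7.4 + 0.01% Tween-20. Preincubation 30 min RT; cpd 30 min RT (top 110 uM); beads 20 min RT, light-protected.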
# G9a block: qHTS Assay for Inhibitors of Histone Lysine Methyltransferase G9a; hit rate 8.8% among 350,000; Histone-lysine N-methyltransferase EHMT2 (Homo sapiens), Q96KQ7; G9a H3K9 monomethylation, AlphaScreen, 2 h; Potency, µM (titrated, usually from 102 µM), for the others: at the highest dose activity, negative = inhibition, usual class: inhibitors; AID 504332, 2011; further: potency means the concentration at half of the fitted maximal effect; on the % scale 0 is the no-effect control and ±100 the full control effect; nearly all actives have a fitted effect of over 75% in size
# Target sequence (Q96KQ7 913-1193 limits assumed): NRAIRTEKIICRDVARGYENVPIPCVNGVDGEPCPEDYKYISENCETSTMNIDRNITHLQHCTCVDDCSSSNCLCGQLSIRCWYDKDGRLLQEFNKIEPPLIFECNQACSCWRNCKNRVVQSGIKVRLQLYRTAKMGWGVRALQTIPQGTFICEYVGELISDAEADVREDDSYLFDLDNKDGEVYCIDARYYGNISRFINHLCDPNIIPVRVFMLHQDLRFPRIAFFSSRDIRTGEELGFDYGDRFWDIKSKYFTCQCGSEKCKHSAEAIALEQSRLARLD
#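 G9a (20 nM) was preincubated 15 min with compound, then reacted 2 h at room temperature with 500 nM biotin-H3K9 peptide and 20 µM SAM. Monomethyl-H3K9 detected by AlphaScreen using anti-H3K9me1 antibody.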
# Six1-Eya2 inh: qHTS Assay for Inhibitors of the Six1/Eya2 Interaction; AID 651725, 2012; activity change, % (no concentration beside the values); Homeobox protein SIX1 (Homo sapiens) + Protein phosphatase EYA2 (Homo sapiens), …; hit rate 0.56% among 360,000; AlphaScreen GST-Six1/His-Eya2 binding, biochemical; hits give low values; in the data active means activity change below about -65%; inconclusive means mostly about -30% to -63%; further: on the % scale 0 is the no-effect control and ±100 the full control effect
#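 AlphaScreen with GST-Six1 and His-Eya2 (5X mix: 250 nM and 500 nM), glutathione donor and nickel acceptor beads; buffer 50 mM Tris pH 8.0, 300 mM NaCl, 1 mM TCEP; 1 h at 37 C in the dark.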
# JMJD2A Tudor inh: qHTS Assay for Inhibitors of JMJD2A-Tudor Domain | AlphaScreen JMJD2A-Tudor / H3K4me3 peptide binding | hit rate 4.4% among 390,000 | Potency, µM (series often up to 114 µM), without a hit: at the highest dose activity change, negative = inhibition, most hits filed as inhibitors | Lysine-specific demethylase 4A (Homo sapiens), O75164; further: potency means the concentration at half of the fitted maximal effect; on the % scale 0 is the no-effect control and ±100 the full control effect; nearly all actives have a fitted effect of over 50% in size
# CtBP-E1A inh: qHTS Assay for Inhibitors of the CtBP/E1A Interaction | CtBP / adenovirus E1A interaction (AlphaScreen) | AlphaScreen GST-E1A/His-CtBP binding, 1536-well; hits give low values | activity change, % (no concentration beside the values) | hit rate 0.49% among 340,000 | AID 651724, 2012; in the data active means activity change below about -65%; inconclusive means mostly about -30% to -63%; further: on the % scale 0 is the no-effect control and ±100 the full control effect
#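 AlphaScreen with 125 nM GST-E1A and 125 nM His-CtBP (5X stocks) in Tris pH 8.0, 300 mM NaCl, BSA, Tween 20, TCEP. Compounds preincubated 2 h at 37 deg C, then glutathione donor/nickel acceptor beads added for 1 h at 37 deg C in dark.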
# HP1b chromo inh: HTS for Inhibitors of HP1-beta Chromodomain Interactions with Methylated Histone Tails | AID 540317, 2011 | hit rate 0.56% among 390,000 | AlphaScreen HP1-beta / biotin-H3K9me3 peptide binding | Potency, µM (top dose mostly 114 µM), for inactives: at the highest dose activity change, negative = inhibition, actives largely listed as inhibitors; further: potency means the concentration at half of the fitted maximal effect; nearly all actives have a fitted effect of over 70% in size
# Target sequence (P83916 whole entry, looked up): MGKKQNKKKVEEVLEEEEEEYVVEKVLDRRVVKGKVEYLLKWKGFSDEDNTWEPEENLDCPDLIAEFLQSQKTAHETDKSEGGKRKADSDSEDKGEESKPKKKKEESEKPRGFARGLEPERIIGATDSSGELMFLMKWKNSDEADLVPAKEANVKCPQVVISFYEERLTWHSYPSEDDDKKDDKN
#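 HP1-beta protein (50 nM final) preincubated 30 min at room temperature with biotinylated H3(1-18)K9me3 peptide (50 nM) in PBS pH 7.4, 0.01% Tween-20, then compound added for 30 min. AlphaScreen streptavidin donor/nickel chelate acceptor beads (10 ug/mL final), 30 min dark, luminescence read.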
# An asterisk follows results filed as active; ? = inconclusive; . = no result given; [ ] = another dose, or the depositor's remark. Unless noted, the call rests on the fitted dose curve; in most records, active means well fitted inhibition curve with a large enough effect; inconclusive means small, poorly fitted or top-dose-only effect; inactive means no such curve, though single readings can be large or run the other way.
SMILES,BAZ2B block,G9a block,Six1-Eya2 inh,JMJD2A Tudor inh,CtBP-E1A inh,HP1b chromo inh
CCOc1ccc(NC(=O)CSc2ncc3c(n2)-c2ccccc2N(Cc2ccccc2C)S3(=O)=O)cc1,3.6%,-5.8%[59 µM],.,10.1%,.,9.7%
COc1cc(-c2nnc(NC(=O)c3ccco3)o2)cc(OC)c1OC,79.4µM*,?,-26.4,?,-30.0,19.2%
Nc1c(/C=C2/C=CC(=O)C(O)=C2)c(=O)nc2sc(CC(=O)N3CCCCC3)nn12,10µM*,10µM*,27.6,?,.,53.0%
CCN1CCN(C(=O)C(Cc2ccccc2)NC(=O)c2ccc(Cl)c(S(=O)(=O)N(C)C)c2)CC1 (stereo not given),.,.,3.0,-30.9%,-2.9,9.0%
O=C(COc1ccc(S(=O)(=O)NCc2ccccc2)cc1Cl)NCc1ccccn1,-37.5%,44.7µM*,-13.7,-12.7%,0.0,-3.7%
O=C(O)c1ccccc1C(=O)N1N=C2/C(=C/c3cccc([N+](=O)[O-])c3)CCCC2C1c1cccc([N+](=O)[O-])c1 (stereo not given),44.7µM*,50.1µM*,-8.1,?,-1.5,-5.0%
COc1ccc(S(=O)(=O)N2CCOCC2)cc1NC(=O)c1cccc(-n2cccc2)c1,?,28.2µM*,?,?,-4.0,-24.6%
COc1ccccc1N1CCN(C(CNC(=O)C(=O)NCCc2ccccc2)c2cccnc2)CC1 (stereo not given),39.8µM*,5.62µM*,.,11.2µM*,.,20µM*
CCOC(=O)C1=NN(N=O)C2(CC(=O)N(c3cc(C)cc(C)c3)C2=O)C1 (stereo not given),-9.1%,4.47µM*,3.0,-34.1%,4.4,9.5%
COc1ccc(NC(=O)/C=C/C(=O)O)c(OC)c1,-16.2%,?,-0.4,-9.3%,4.8,28.4%
Cc1oc2ncnc(N3CCCCC3)c2c1C(=O)NCC1CCN(Cc2cccc(F)c2)CC1,-2.2%[57.1 µM],-12.8%[59 µM],.,-6.8%,.,18.7%
Cc1ccc(S(=O)(=O)Nc2ccc(NC(=O)c3c(F)c(F)c(F)c(F)c3F)cc2)cc1,-0.7%,-2.8%,-0.5,-15.2%,.,39.6%
Cc1cc(C)c(OCC(=O)Nc2ccc(S(=O)(=O)N3CCOCC3)cc2)c(C)c1,-15.9%,44.7µM*,-1.7,-17.5%,-4.2,8.8%
CCCCC(=O)N(c1ccc2oc(C)c(C(C)=O)c2c1)S(=O)(=O)c1ccc(F)cc1C,-0.5%,-7.2%[59 µM],.,-6.2%,.,18.3%
CCc1ccc2[nH]c(=O)c(CN(Cc3ccccc3)Cc3nnnn3Cc3ccco3)cc2c1,-4.8%,10µM*,-14.2,?,-8.9,10.3%
O=C1/C(=C\c2ccc(Br)o2)Cc2ccccc21,?,?,10.9,?,0.0,-5.3%
CCn1c(=O)n(CC)c2cc(N3CCCC3)c(NC(=O)c3cccc(C)c3)cc21,50.1µM*,28.2µM*,-5.4,?,-9.6,-5.7%
O=[N+]([O-])c1ccc(NN=C2CC3CCC2C3)c([N+](=O)[O-])c1 (stereo not given),.,.,-19.6,.,-14.0,.
O=C(Nc1nnc(CCS(=O)(=O)c2ccc(Br)cc2)s1)c1ccc([N+](=O)[O-])cc1,3.3%[57.1 µM],9.7%[59 µM],5.2,-5.0%,1.6,19.8%
CC(c1ccco1)N(C)c1ncnc2ccc(-c3ccc4c(c3)OCO4)cc12 (stereo not given),.,.,.,-22.4%,.,.
O=C(CCNC(=O)c1ccc([N+](=O)[O-])cc1)Nc1cc(C(F)(F)F)ccc1N1CCOCC1,.,.,-1.4,.,-2.6,.
CCOC(=O)C1CCN(CC(=O)N2C(C)CCCC2C)CC1 (stereo not given),50.1µM*,8.91µM*,4.4,5.01µM*,4.1,44.7µM*
C=Cc1ccc(CN2C(=O)c3ccccc3Sc3ccc(C(=O)OCc4ccco4)cc32)cc1,-24.4%,-25.4%[59 µM],.,-17.3%,.,11.7%[57 µM]
COc1ccccc1C#CC1=CC(=O)C[C@H](c2ccc(F)cc2)C1,.,.,-7.6,.,-9.9,.
CC(C)C(C)NC(=O)CSc1ccc(S(=O)(=O)N2CCOCC2)cn1 (stereo not given),6.5%,17.5%[12.7 µM],3.0,-1.3%,0.0,25.1%
SMILES,BAZ2B block,G9a block,Six1-Eya2 inh,JMJD2A Tudor inh,CtBP-E1A inh,HP1b chromo inh
Cc1ccc(C(=O)N/N=C/c2cccc(OC(=O)/C=C/c3ccco3)c2)cn1,50.1µM*,44.7µM*,-10.2,-3.8%[11.4 µM],.,?
CCN(CC)CCN1C(=O)C(=O)/C(=C(/O)c2c(C)[nH]c(C(=O)OC)c2C)C1c1ccccc1 (stereo not given),1.0%,7.8%[12.7 µM],3.0,-18.0%,-4.5,18.3%
CCOC(=O)C1(C)CCCN(C(=O)c2ccc(OC)c(OC)c2)C1 (stereo not given),.,.,1.2,.,6.8,.
Cc1cc(C)cc(Oc2ccccc2CO)c1,2.4%,36.7%,.,.,.,.
COc1ccc(C(=O)C[n+]2ccccc2C)cc1,-3.3%,-6.5%[59 µM],-13.9,25.1µM*,1.4,?
COc1ccc(CCNC(=O)C2CCN(Cc3nc(-c4ccc(OC)c(OC)c4)oc3C)CC2)cc1OC,-22.8%,-4.6%[59 µM],.,0.0%,.,25.3%
COc1ccc(CC(=O)Nc2c(C(=O)N3CCN(c4ccccc4OC)CC3)oc3ccccc23)cc1OC,?,35.5µM*,-12.8,?,-16.0,9.3%
O=[N+]([O-])c1ccc(Nc2ccccc2)c2nonc12,39.8µM*,44.7µM*,-13.2,56.2µM*,.,?
CCC1CCCCN1C(=S)NC(=O)c1ccc(F)c(S(=O)(=O)N2CCOCC2)c1 (stereo not given),-37.3%,44.7µM*,1.5,-20.3%,.,8.2%
CCC(C)N(C(=O)COC(=O)CSc1ccc([N+](=O)[O-])cc1)C1CCS(=O)(=O)C1 (stereo not given),-27.3%,39.8µM*,11.8,-8.2%,10.7,19.0%
COc1ccc(/C=C2\Sc3ccc(C(=O)NCCCN4CCCC4)cc3N(C)C2=O)cc1OC,?,?,-12.8,-5.4%,.,42.1%
COc1ccc(C(=O)Nc2ccc(-c3cn4ccsc4n3)cc2)cc1S(=O)(=O)N1CCOCC1,.,0.4%[59 µM],-76.6*,-14.1%,-73.0*,17.4%
CCN(CC)c1ccc(/C=N/NS(=O)(=O)c2ccc(C)c([N+](=O)[O-])c2)cc1,?,39.8µM*,-16.7,35.5µM*,8.0,?
OCC1(Cc2ccccc2)CCN(CCCC2CCCC2)CC1,-20.0%,-16.8%,9.1,-14.4%,-1.7,35.5%
Cc1nc2cc(-c3cccs3)nn2c(NCC(C)(C)CN(C)C)c1C,-22.7%,50.1µM*,0.3,-12.4%,-5.8,36.2%
Cc1ccc(Cn2c(/C=C/c3ccco3)nc3ccccc32)cc1,?,39.8µM*,3.7,-0.7%,2.6,11.2%
